# UGM FP inh: Mtb UDP-galactopyranose mutase inhibition | P9WIQ1 | purified UGM, fluorescence polarization probe displacement | inhibition, % at 10 µM | actives 0.06% (n = 320,000) | AID 504406; in the data active = inhibition above about 10%, passing the limit was not always enough
# FBA Mtb inh: inhibits M. tuberculosis FBA enzyme; P9WQA3; purified M. tuberculosis FBA, fluorescence read-out; inhibition, % at 1 µM; actives 2.3% (n = 360,000); in the data active = inhibition above about 27%
# Target sequence (P9WQA3 whole entry, looked up): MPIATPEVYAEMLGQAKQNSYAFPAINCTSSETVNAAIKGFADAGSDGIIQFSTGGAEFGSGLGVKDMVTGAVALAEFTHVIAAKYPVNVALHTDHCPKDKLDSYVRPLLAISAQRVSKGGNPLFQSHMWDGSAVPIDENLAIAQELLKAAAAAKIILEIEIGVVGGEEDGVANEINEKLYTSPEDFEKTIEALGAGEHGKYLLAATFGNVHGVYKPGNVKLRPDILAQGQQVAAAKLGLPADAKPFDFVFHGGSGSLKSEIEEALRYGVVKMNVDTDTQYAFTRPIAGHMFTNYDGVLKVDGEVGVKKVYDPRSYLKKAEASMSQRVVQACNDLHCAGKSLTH
# FadD28 binding: inhibitors of Mycobacterium tuberculosis FadD28 bisubstrate binding. actives 0.22% (n = 360,000). AID 588549. FadD28 bisubstrate probe binding, fluorescence polarization. inhibition, % at 12.5 µM; in the data active = inhibition above about 8.5%, passing the limit was not always enough
# GDH-TPI inh: inhibits GDH-TPI coupling enzymes, artifact for Mtb FBA screen; GDH-TPI coupled enzyme counterscreen, NADH absorbance; inhibition, % at 4.8 µM; actives 1.2% (n = 360,000); in the data active = inhibition above about 30%
# Mtb hypoxia rep: reduces hypoxia-regulated biosensor signal in M. tuberculosis; M. tuberculosis hypoxia-regulated fluorescent reporter, fluorescence; actives 0.1% (n = 300,000); fluorescence inhibition, % (no concentration beside the values); AID 1159583; in the data active = fluorescence inhibition mostly above about 23%, no sharp cut-off; inactive = mostly below about 17%
# Rv3671c inh: Rv3671c (M. tuberculosis) protease inhibition; P9WHR9; inhibition, % at 5.96 µM; actives 0.048% (n = 320,000); AID 2606; in the data active = inhibition above about 38%;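 also: extracellular domain of Rv3671c used as enzyme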
# Numbers stand for hits; - = inactive; ? = inconclusive; . = not tested or not shown; + = active, no number. Rows were chosen to be rich in hits. Some 3.5% of all compounds tested hit in one or more screens of this group.
SMILES,UGM FP inh,FBA Mtb inh,FadD28 binding,GDH-TPI inh,Mtb hypoxia rep,Rv3671c inh
CC(C)(C)OC(=O)CC1CC=CCC(CC(=O)NCCO)C(=O)NC(Cc2c[nH]c3ccccc23)COC1=O (stereo not given),.,.,.,.,-,.
COC(=O)C1=CC(C(=O)OC)C2C3=C(C(=O)[C@@]2(C)NC(=O)c2ccccc2)C(c2ccccc2)C2C(=O)NC(=O)C2C3C1 (stereo not given in full),.,.,.,.,-,.
COc1cc2cc(C(N)=O)c(N)nc2cc1OC,-,+,?,-,-,-
Cn1c(-c2ccccc2)c(/C=N/NC(=O)c2ccc(O)cc2)c2ccccc21,-,-,-,52,.,-
CN1CCC(=O)N(C(CN=[N+]=[N-])Cc2ccccc2)CC1 (stereo not given),.,.,.,.,-,.
N#C/C(=N/Nc1ccccc1F)C(=N)N1CCOCC1,-,-,-,32,.,-
COc1cccc(-c2c(C(=O)N/N=C/c3ccc(C)o3)nnn2-c2nonc2N)c1,-,-,-,47,.,-
Cc1cc(OCc2cc(C(=O)NC3CCC3)no2)cc(C)c1Cl,-,46,-,-,-,-
Cc1cccn2c(=O)c3cc(C(=O)NCc4ccco4)c(=N)n(C(C)C)c3nc12,-,+,-,-,-,-
C=CCSc1nnc(-c2nnc(SCC=C)n2-c2ccccc2)n1-c1ccccc1,-,-,-,-,.,-
CCn1c(NC(=O)c2ccc(COc3ccc(C)cc3[N+](=O)[O-])o2)nc2ccccc21,-,-,-,32,-,-
NC(=O)NN=Cc1cccc(C(F)(F)F)c1,.,.,.,.,-,.
Cc1c(C(=O)N2CCN(S(=O)(=O)c3ccc(F)cc3)CC2)oc2ccccc12,-,-,-,-,39,-
N#C/C(=C(\O)c1ccco1)c1ccccn1,-,-,-,-,.,-
O=[N+]([O-])c1cc(-c2ccc(/C=N/c3nc4ccccn4c3-c3ccco3)o2)ccc1Cl,-,-,-,37,.,-
CC(=O)N1c2ccccc2C(C)C1C (stereo not given),.,.,.,.,-,.
CC(=O)Nc1ccc(SC(CCN2CCC(C(C)(C)C)CCC2=O)c2ccccc2)cc1 (stereo not given),.,.,.,.,-,.
Cc1cccn2c(=O)c3cc(C(=O)NCc4cccnc4)c(=N)n(C(C)C)c3nc12,-,+,-,-,-,-
CCOc1cc(C=NNC(=O)CCc2n[nH]c(=O)[nH]c2=O)ccc1O,.,.,.,.,-,.
COC(=O)[C@]1(CC(C)C)N[C@H](c2ccc(-c3ccc(OC)cc3)cc2)[C@@H]2C(=O)N(C)C(=O)[C@@H]21,-,132,-,-,.,-
CC(NC(=O)c1nc[nH]c1C(=O)NC(C)c1ccccc1)C(=O)OC(C)(C)C (stereo not given),.,.,.,.,-,.
CCOc1ccccc1N=Cc1c(O)c2ccccc2oc1=O,-,-,-,-,-,-
CCN(CC)c1ccc(C=C2C(=O)OC(C)(C(C)(C)C)OC2=O)cc1 (stereo not given),-,-,-,36,-,-
COc1ccc(-c2ccc3c(c2)CNCc2cnnn2-3)cc1,.,115,-,.,.,.
O=C(N/N=C/C(Br)=C/c1ccccc1)c1ccncc1,-,-,-,36,.,-
SMILES,UGM FP inh,FBA Mtb inh,FadD28 binding,GDH-TPI inh,Mtb hypoxia rep,Rv3671c inh
CCOc1ccc(CCN2C(=S)N([C@@H](CC(C)C)CN3CCCC3CN3C(=S)NC[C@@H]3Cc3ccc(O)cc3)C[C@@H]2Cc2ccccc2)cc1 (stereo not given in full),.,-,-,38,.,.
COc1ccc(-c2cc(C(=O)NN=Cc3cccnc3)c3ccccc3n2)cc1,.,.,.,.,-,.
COc1ccc(C(C)=NNC(=O)c2nnn(-c3nonc3N)c2-c2cccs2)cc1OC,.,.,.,.,-,.
CC(=NNC(=O)CNC(=O)Cc1ccc(Cl)cc1)c1ccco1,.,.,.,.,-,.
Cc1ccc(-n2c([S-])c(C(=O)NC(C)c3ccccc3)[n+]3ccccc23)cc1 (stereo not given),-,-,-,-,-,-
COCCNC(=S)NCCCNc1nc2cc3c(cc2cc1C#N)OCO3,-,180,-,-,-,-
Clc1ccc(-c2csc(NN=Cc3ccco3)n2)cc1,.,.,.,.,-,.
COc1cc(C=NNC(=O)CNC(=O)c2ccccc2)ccc1OC(=O)c1cccs1,.,.,.,.,-,.
Cc1ccc(/C=N/NC(=O)c2nnn(-c3nonc3N)c2C(C)C)o1,-,-,-,44,.,-
Cc1c(-c2cccc(NC(=O)c3cccs3)c2)nc2ncccn12,-,+,-,-,-,-
N#CC(=C1CCCN1)c1nc2ccccc2c(=O)[nH]1,.,.,.,.,-,.
O=[N+]([O-])c1ccc(C=NNC(=S)NN=Cc2ccc([N+](=O)[O-])cc2)cc1,.,-,-,31,-,.
Cc1ccc(/C=N/NC(=O)c2cc(-c3ccccc3)nc3ccccc23)o1,-,-,-,-,.,-
Cn1c(=O)c2cc(NC(=O)Nc3cccnc3)ccc2n1Cc1ccc(Cl)cc1,.,135.0,-,-,.,.
CCOC(=O)C1C2COc3ccc(Br)cc3C2N2C(=O)N(c3ccc(Br)cc3)C(=O)[C@]12C (stereo not given in full),.,.,.,.,-,.
CCCOc1ccc(C(=O)c2nc3c(n2O)CCCCC3)cc1,-,-,-,31,-,-
Cn1nc(C(=O)NCCN2CCOCC2)c2ccccc2c1=O,-,-,-,-,-,-
CCN(CC)Cc1c(O)c(Cl)cc2c3c(c(=O)oc12)CCCC3,-,+,-,-,-,-
CN(C)/C=C1/C=C(c2ccccc2)OC1=O,-,-,-,33,-,-
Cn1c(C=NNC(=O)c2ccccc2)nc2ccccc21,.,.,.,.,-,.
CCN(CC)S(=O)(=O)c1ccc(Cl)nc1,-,63,-,-,-,-
CC(=O)C1=C(O)C(=CC=Cc2ccccc2)OC1=O,.,-,-,31,.,.
Fc1ccccc1-c1ccc(C=NNc2nc3ccccc3[nH]2)o1,.,.,.,.,-,.
COc1cccc(C(=O)N=c2sc3c(C)ccc(OC)c3n2C)c1,-,-,-,-,-,-
CC(C)N1C(=O)/C(=C/C=C/c2ccco2)C(=O)N(Cc2ccco2)C1=O,-,-,-,-,-,-
SMILES,UGM FP inh,FBA Mtb inh,FadD28 binding,GDH-TPI inh,Mtb hypoxia rep,Rv3671c inh
COc1cc2c3nnc(-c4ccc(F)cc4)c-3cn(Cc3ccccc3F)c2cc1OC,.,-,-,-,.,.
CC(=O)c1ccc(NS(=O)(=O)Cc2ccccc2)cc1,-,-,-,35,-,-
O=C(NC(C(=O)NN=Cc1ccccc1)c1n[nH]c(=O)c2ccccc12)c1ccccc1 (stereo not given),.,.,.,.,-,.
O=C(NN=C1CCSC1)c1cccc([N+](=O)[O-])c1,.,.,.,.,-,.
N#C/C(=C\c1cc2c(cc1Br)OCO2)c1ccc(C(=O)O)cc1,-,-,-,31,-,-
O=C(O)c1cccc2cccc(-c3c4ccc(=O)c(O)c-4oc4c(O)c(O)ccc34)c12,.,-,44,-,.,.
CCOC(=O)C1C2COc3ccc(Br)cc3C2N2C(=O)CN(Cc3ccccc3)C(=O)[C@@]12C (stereo not given in full),.,.,.,.,-,.
CC(=NNC(=O)C(=O)Nc1cc(C)ccc1C)c1ccncc1,.,.,.,.,-,.

# Source: PubChem (several laboratories)
